# Sampled rows, rich in hits. Any-hit rate of the full collection: about 4.9%.
# NALP1 inh = NALP1 inflammasome inhibitors in reconstituted yeast, colorimetric, S. cerevisiae, triplicate retest; inhibition, % at 10 µM; hit rate 0.61% among 280,000; S. cerevisiae NALP1/ASC/caspase-1 growth, X-gal OD620, 72 h; in the data active means inhibition mostly above about 24%, no sharp cut-off; inactive means mostly below about 32%
# SKKanGAS inh = S. pyogenes SKKanGAS growth inhibitors in kanamycin, primary screen, streptokinase expression inhibitor project, SKKanGAS strain, BacTiter-Glo luminescence; hit rate 1.3% among 300,000; 6 h; inhibition, % at 7.5 µM;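 active means mean replicate score, as percent of positive control median, at least 50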;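 further: strain carries kanamycin resistance gene driven by streptokinase promoter and grows in 40 µg/ml kanamycin; loss of luminescence reflects streptokinase promoter inhibition or plain growth inhibition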
# tim10-1 inh = growth inhibitors of tim10-1 mutant yeast, primary screen, luminescence, uHTS; hit rate 2.2% among 330,000; inhibition, % at 20 µM; S. cerevisiae tim10-1 ts strain growth, BacTiter-Glo, 24 h;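 active means inhibition of at least 40%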;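 further: mutant grown at 25 °C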
# tim23-1 inh = growth inhibitors of tim23-1 mutant yeast, primary screen, luminescence, uHTS; inhibition, % at 20 µM; S. cerevisiae tim23-1 growth, BacTiter-Glo luminescence, 24 h; hit rate 1.3% among 330,000;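 active means growth inhibition of the mutant yeast at or above 50%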;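 further: temperature-sensitive mutant grown at 25 °C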
# NALP3 yeast inh = NALP3 inflammasome inhibitors in reconstituted yeast, primary screen, luminescence, uHTS. Yeast reconstituted NLRP3/ASC/caspase-1, beta-gal luminescence, 24 h. inhibition, % at 10 µM. hit rate 0.39% among 330,000. AID 2825, 2010;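 active means inhibition of 50% or more; inactive means inhibition below 50%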
# TIM10 inh = growth inhibitors of isogenic TIM10 control yeast, primary screen, counter-screen for tim10-1 yeast inhibitor project, luminescence, uHTS; S. cerevisiae TIM10 strain growth, BacTiter-Glo luminescence, 24 h; inhibition, % at 10 µM; hit rate 1.4% among 330,000; AID 463195, 2010;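 active means inhibition of 40% or more at the single tested concentration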;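 further: wild-type TIM10 isogenic control strain grown at permissive 25 °C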
# Hits are given with their value; – = inactive; · = not tested or not shown.
SMILES,NALP1 inh,SKKanGAS inh,tim10-1 inh,tim23-1 inh,NALP3 yeast inh,TIM10 inh
O=C(Cc1cccc2ccccc12)N1CCN(c2ncccn2)CC1,–,–,–,–,–,–
CCOC(=O)N1CCN(C(=O)CN2C(=O)COc3ccc(C(C)(C)C)cc32)CC1,26,–,–,–,–,–
O=C(CCN1CCN(c2ccccc2F)CC1)Nc1cccc(F)c1,–,–,–,–,–,–
Cc1ccc(CNC(=O)CN2C(=O)NC3(CC(C)CC(C)(C)C3)C2=O)cc1 (stereo unspecified),·,·,–,–,–,–
COc1ccc(NS(=O)(=O)c2ccc(O)c(NC(=O)c3cc4c(C)nn(-c5ccc(F)cc5)c4s3)c2)cc1,–,109,–,–,–,–
CCOc1ncccc1C(=O)OCC(=O)NCCCc1ccccc1,·,·,–,–,–,–
Cc1ccc(C(=O)Nc2nnc(S(=O)(=O)N3CCN(c4ccc(F)cc4)CC3)s2)cc1,–,54.2,–,–,–,–
CC1=CC(=O)C=CC1(C)C(Cl)Cl (stereo unspecified),23,–,–,–,–,–
CN(C)CCCNC(=O)C[C@H]1C[C@H](C(=O)N2CCCCC2)[C@@]2(C)c3[nH]c4cc(CCC(=O)N(C)C)ccc4c3CCN2C1=O,·,·,–,–,·,–
CCCn1nc(C(=O)Nc2ccc3nc(N4CCOCC4)sc3c2)ccc1=O,·,·,–,–,–,–
COc1ccc(Nc2cc(C)nc(NCc3ccccc3)n2)cc1,–,–,–,–,–,–
CC1(C(=O)N2CCN(Cc3ccccc3Cl)CC2)CC1(Cl)Cl (stereo unspecified),–,–,–,–,–,–
Oc1[nH]c2ccc(Br)cc2c1N=NC(=S)Nc1ccc(F)cc1,·,109.3,–,–,–,–
Cc1nc(C)c(C(=O)N/N=C/c2cc(Br)ccc2O)s1,·,90.6,–,–,–,–
CO[C@H]1C=CO[C@@]2(C)Oc3c(C)c(O)c4c(O)c(c5c(c4c3C2=O)NC2(CCN(CC(C)C)CC2)N=5)=NC(=O)C(C)=CC=C[C@H](C)[C@H](O)[C@@H](C)[C@@H](O)[C@@H](C)[C@H](OC(C)=O)[C@@H]1C,–,106.4,·,·,·,·
Cc1cc(C)n(-c2nc(C)nc(NCc3ccccc3)n2)n1,–,58,–,–,–,–
COc1cccc(OC)c1NC(=O)CN(C)S(=O)(=O)c1ccc2c(c1)OCCO2,–,–,–,–,–,–
O=[N+]([O-])c1cccnc1N1CCC(c2cc(-c3ccc(Cl)cc3Cl)n[nH]2)CC1,–,80,–,–,–,–
CSc1nc(SCC(=O)O)c2sc3nc(-c4ccccc4)c4c(c3c2n1)CCC4,–,68,·,·,·,·
Oc1cccc(NC(=S)N=Nc2c(O)[nH]c3ccc(Br)cc23)c1,–,89.3,–,–,–,–
O=C(COc1ccccc1)Nc1nc(-c2cccnc2)cs1,·,·,–,–,–,–
Cc1cc(Cl)n2ncc(-c3ccccc3)c2n1,–,–,–,–,–,–
Cc1ccsc1CN(C)C(=O)CN1C(=O)NC(c2ccccc2)(c2ccccc2)C1=O,·,·,–,–,–,–
S=C(NCC1CCCO1)NC12CC3CC(CC(C3)C1)C2 (stereo unspecified),19.8,–,–,–,–,–
CC(=O)c1ccc(S(=O)(=O)N2CCN(CCOc3ccccc3)CC2)cc1,·,·,–,–,–,–
SMILES,NALP1 inh,SKKanGAS inh,tim10-1 inh,tim23-1 inh,NALP3 yeast inh,TIM10 inh
COc1ccc(CCNC(=O)CN(c2ccccc2OC)S(C)(=O)=O)cc1,30.5,–,–,–,–,–
Cn1c(NC2CCCCC2)cc(=O)n(C)c1=O,–,–,–,–,–,–
COc1ccc(-n2cc(-c3ccccc3)[n+]3c2CCCCC3)cc1,–,–,–,–,–,–
CCCCCC(=O)Cc1cc(O)cc2c1C(=O)Oc1cc(O)c(C(=O)O)c(CCCCC)c1O2,–,71,–,–,–,–
COc1ccc(NS(=O)(=O)c2ccc3nc(COc4cccc5ccccc45)[nH]c3c2)cc1,–,70.8,–,–,–,–
Cc1nc(-c2ccccn2)nc(SCC(=O)c2ccccc2)c1Cl,·,93,–,–,–,–
CN(C)S(=O)(=O)N(CC(=O)Nc1cccc(F)c1)c1ccccc1,–,–,–,–,–,–

# Compound activity deposited in PubChem by several laboratories.
